Data published in PubChem BioAssay (Tox21).
Inconclusive results are not listed. Calls of active or inactive are those of the source. Unless noted, the call rests on the fitted dose curve.

Key:
[1] = Nuclear factor erythroid 2-related factor 2/antioxidant responsive element (Nrf2/ARE) small molecule agonists: qHTS cell viability counter screen in human keratinocytes (AID 1919968; active means well fitted curve in the direction sought with a large enough effect in the repeat runs; an effect the other way counts as inactive or inconclusive; further: nearly all actives have a fitted effect of over 55% in size)
How it was run: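 Cells of the KeratinoSens line were plated at 1,500 per well and left for 5 h before compound transfer from DMSO stocks. After a 23 h incubation (37 C, 5% CO2), CellTiter-Fluor was added. Signal was taken as fluorescence intensity 1 h later.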

[2] = Nuclear factor erythroid 2-related factor 2/antioxidant responsive element (Nrf2/ARE) small molecule agonists: luciferase reporter gene qHTS assay in human keratinocytes (AID 1919969); further: nearly all actives have a fitted effect of over 35% in size
[3] = molecular target: Gonadotropin-releasing hormone receptor (Homo sapiens) (UniProt P30968); test: Human gonadotropin-releasing hormone receptor (GnRHR) small molecule agonists, calcium flux assay in GnRHR-HEK293 cells (AID 1920063); further: nearly all actives have a fitted effect of over 35% in size
How it was run: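 Compounds dissolved in DMSO are pin-transferred onto dye-loaded GnRHR-HEK293 cells, which were seeded 18 h before at 37 C/5% CO2. Calcium signal is read as fluorescence intensity at 1 s intervals for 3 min.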

[4] = molecular target: KiSS-1 receptor (Homo sapiens) (UniProt Q969F8); test: Human kisspeptin (KISS1R) small molecule agonists, calcium flux assay in KISS1R-HEK293 cells (AID 1920064; active means well fitted curve in the direction sought with a large enough effect in the repeat runs; an effect the other way counts as inactive or inconclusive)
How it was run: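 Cell line: HEK293, stable human KISS1R. Dye loading 1 h at 37 C after 18 h culture. Read: kinetic fluorescence, 480/540 nm, 3 min at 1 s intervals.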

[5] = G protein-coupled receptor (GPCR) small molecule agonists, calcium flux assay: HEK293 wild type cell line counter screen (AID 1920065)
How it was run: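 Tox21 10K compounds, 15 concentrations each in triplicate, pin-transferred in DMSO onto dye-loaded cells; kinetic read at 480/540 nm for 3 min, 1 s intervals.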

[6] = p53 small molecule agonists, cell-based qHTS assay with human liver microsomes (AID 1963577)
How it was run: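 Compounds act here after metabolic activation: human liver microsomes and NADPH, both at 0.5 mg/mL final, were co-added to p53RE-bla cells. Incubation ran 16 h at 37 C, followed by LiveBLAzer detection.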

[7] = p53 small molecule agonists, cell-based qHTS assay with rat liver microsomes (AID 1963578)
How it was run: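 Read-out is beta-lactamase reporter fluorescence (LiveBLAzer, 2 h, room temperature, dark) in p53RE-bla cells treated 16 h at 37 C with compound, rat liver microsomes and NADPH, both 0.5 mg/mL final.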

[8] = p53 small molecule agonists, cell-based qHTS assay with human liver microsomes: qHTS cell viability counter screen (AID 1963579); further: nearly all actives have a fitted effect of over 45% in size
How it was run: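 Cells carrying the p53 response-element beta-lactamase reporter are treated for 16 h at 37 C with test compounds in the presence of human liver microsomes and NADPH (both 0.5 mg/mL final); ATP-based CellTiter-Glo luminescence then reports viability.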

[9] = p53 small molecule agonists, cell-based qHTS assay with rat liver microsomes: qHTS cell viability counter screen (AID 1963580); further: nearly all actives have a fitted effect of over 45% in size
How it was run: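 Luminescent ATP readout (CellTiter-Glo, 30 min at room temperature) reports viability of p53RE-bla HCT-116 cells after 16 h at 37 C with test compounds under metabolic activation by rat liver microsomes and NADPH at 0.5 mg/mL final each.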

[10] = p53 small molecule agonists, cell-based qHTS assay: qHTS cell viability counter screen (AID 1963581); further: nearly all actives have a fitted effect of over 45% in size
How it was run: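 ATP content measured by luminescence in HCT-116 p53RE-bla cells treated 16 h at 37 C, same wells as the reporter screen.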

[11] = p53 small molecule agonists, cell-based qHTS assay (AID 1963582; active means well fitted activation curve with a large enough effect in the signal ratio in the repeat runs, not every such curve was filed as active; the % refers to the signal ratio)
How it was run: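 16 h compound exposure (37 C) of p53 response element–bla cells, preceded by 5 h recovery at 37 C/5% CO2; read-out via LiveBLAzer B/G FRET substrate, 2 h RT, fluorescence intensity.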

[12] = molecular target: 5-hydroxytryptamine receptor 2A (Homo sapiens) (UniProt P28223); test: 5-hydroxytryptamine receptor 2A (HTR2A) small molecule antagonists, cell-based qHTS assay (AID 1963586); further: nearly all actives have a fitted effect of over 45% in size
How it was run: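 CHO cells stably expressing human HTR2A were plated for 18 h at 37 C, then loaded with calcium dye for 1 h. Compounds were preincubated 5 min at room temperature before DOI (4 nM solution) was added. Kinetic fluorescence was read for 3 min.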

[13] = molecular target: 5-hydroxytryptamine receptor 2A (Homo sapiens) (UniProt P28223); test: 5-hydroxytryptamine receptor 2A (HTR2A) small molecule agonists, cell-based qHTS assay (AID 1963587); further: nearly all actives have a fitted effect of over 30% in size
How it was run: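 HTR2A-CHO cells, plated 18 h at 37 C/5% CO2, dye-loaded 1 h at 37 C; compounds in DMSO added by pin tool (agonist mode). Intracellular calcium flux read as kinetic fluorescence on FDSS over 2 min at 1 s intervals.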

[14] = molecular target: Muscarinic acetylcholine receptor M1 (Homo sapiens) (UniProt P11229); test: Cholinergic receptor muscarinic 1 (CHRM1) small molecule antagonists, cell-based qHTS assay (AID 1963588); further: nearly all actives have a fitted effect of over 40% in size
How it was run: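 Compounds were tested at 15 concentrations in three independent runs. Dye-loaded CHRM1-CHO cells were exposed 5 min at room temperature before stimulation by acetylcholine added at 50nM. Intracellular calcium was read kinetically on FDSS for 3 min.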

[15] = molecular target: Muscarinic acetylcholine receptor M1 (Homo sapiens) (UniProt P11229); test: Cholinergic receptor muscarinic 1 (CHRM1) small molecule agonists, cell-based qHTS assay (AID 1963589); further: nearly all actives have a fitted effect of over 35% in size
How it was run: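 Homogeneous fluorescence calcium flux, agonist mode. Human M1-expressing CHO cells; compound dosed at 15 concentrations, three independent runs; signal sampled every 1 sec.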

[16] = cAMP Responsive Elements (CRE) small molecule antagonists, cell-based qHTS assay (AID 1963591; active means well fitted inhibition curve with a large enough effect in the signal ratio in the repeat runs, not every such curve was filed as active; the % refers to the signal ratio)
How it was run: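 First, CRE-bla HEK293T cells settled 18 h at 37 C. Next, compound and 0.25 uM final NKH477 were applied for 3 h. Last, LiveBLAzer B/G substrate was loaded for 2 h at room temperature.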

[17] = molecular target: Beta-2 adrenergic receptor (Homo sapiens) (UniProt P07550); test: Adrenergic beta2 receptor (ADRB2) small molecule antagonists, cell-based qHTS assay (AID 1963592); further: series mostly up to about 92 µM; nearly all actives have a fitted effect of over 50% in size
How it was run: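 Assay format: CHO-ADRB2 cells, 18-20hr seeding at 37C/5% CO2, then compound plus 1nM isoproterenol agonist mix for 0.5hr RT. Homogeneous time-resolved fluorescence cAMP detection after 1hr, expressed as 665/615 nm ratio.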

[18] = molecular target: D(2) dopamine receptor (Homo sapiens) (UniProt P14416); test: Dopamine D2 receptor (DRD2) small molecule agonists, cell-based qHTS assay (AID 1963594); further: nearly all actives have a fitted effect of over 35% in size
How it was run: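 HEK293 cells stably expressing DRD2 were cultured 24 h at 37 C, then given Ro20-1724 (0.1 mM final) and compounds for 10 min at room temperature. NKH477 (200nM) was then added for 30 min. cAMP was read by HTRF.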

[19] = molecular target: D(2) dopamine receptor (Homo sapiens) (UniProt P14416); test: Dopamine D2 receptor (DRD2) small molecule antagonists, cell-based qHTS assay (AID 1963595; active means well fitted inhibition curve with a large enough effect in the signal ratio in the repeat runs, with a control signal flat; the % refers to the signal ratio)
How it was run: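 Cells were plated and grown for 24 h at 37 °C. Ro20-1724 (0.1 mM final) went in first, then compound for 10 min. NKH477 (200 nM) with quinpirole (12 nM) followed for 30 min at RT, then HTRF detection reagents for 1 h.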

[20] = cAMP Responsive Elements (CRE) small molecule agonists, cell-based qHTS assay (AID 1963590)
How it was run: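 HEK 293T cells stably bearing CRE-bla were plated at 2,000 cells per well and rested 18 h. Compounds, positive controls or DMSO were added for 3 h at 37 C. LiveBLAzer B/G substrate was then loaded for 2 h at room temperature.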
On the % scale 0 is the no-effect control and ±100 the full control effect.

D(2) dopamine receptor (Homo sapiens), sequence (P14416 whole entry, looked up): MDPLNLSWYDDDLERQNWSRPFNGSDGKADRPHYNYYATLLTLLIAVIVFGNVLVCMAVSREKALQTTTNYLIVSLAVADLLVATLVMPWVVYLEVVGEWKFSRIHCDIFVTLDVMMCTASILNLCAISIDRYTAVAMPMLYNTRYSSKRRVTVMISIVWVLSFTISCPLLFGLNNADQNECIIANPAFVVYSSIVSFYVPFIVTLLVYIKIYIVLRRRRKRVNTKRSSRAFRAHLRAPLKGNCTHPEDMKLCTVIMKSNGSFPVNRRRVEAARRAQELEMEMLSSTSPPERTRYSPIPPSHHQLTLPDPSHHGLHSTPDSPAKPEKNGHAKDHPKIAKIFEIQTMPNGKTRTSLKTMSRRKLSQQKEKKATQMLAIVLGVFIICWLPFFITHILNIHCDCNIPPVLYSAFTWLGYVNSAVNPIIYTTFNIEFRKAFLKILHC
KiSS-1 receptor (Homo sapiens), sequence (Q969F8 whole entry, looked up): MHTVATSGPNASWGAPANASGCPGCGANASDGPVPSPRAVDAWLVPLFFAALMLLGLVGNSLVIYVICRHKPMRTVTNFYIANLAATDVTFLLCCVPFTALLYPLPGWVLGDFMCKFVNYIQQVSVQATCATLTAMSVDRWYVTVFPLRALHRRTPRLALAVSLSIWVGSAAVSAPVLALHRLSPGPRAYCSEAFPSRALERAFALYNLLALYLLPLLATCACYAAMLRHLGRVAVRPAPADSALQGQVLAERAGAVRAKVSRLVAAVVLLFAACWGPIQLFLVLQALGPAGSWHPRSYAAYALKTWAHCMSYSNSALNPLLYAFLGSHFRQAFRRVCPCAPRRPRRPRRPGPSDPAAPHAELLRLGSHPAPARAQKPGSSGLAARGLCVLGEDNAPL
5-hydroxytryptamine receptor 2A (Homo sapiens), sequence (P28223 whole entry, looked up): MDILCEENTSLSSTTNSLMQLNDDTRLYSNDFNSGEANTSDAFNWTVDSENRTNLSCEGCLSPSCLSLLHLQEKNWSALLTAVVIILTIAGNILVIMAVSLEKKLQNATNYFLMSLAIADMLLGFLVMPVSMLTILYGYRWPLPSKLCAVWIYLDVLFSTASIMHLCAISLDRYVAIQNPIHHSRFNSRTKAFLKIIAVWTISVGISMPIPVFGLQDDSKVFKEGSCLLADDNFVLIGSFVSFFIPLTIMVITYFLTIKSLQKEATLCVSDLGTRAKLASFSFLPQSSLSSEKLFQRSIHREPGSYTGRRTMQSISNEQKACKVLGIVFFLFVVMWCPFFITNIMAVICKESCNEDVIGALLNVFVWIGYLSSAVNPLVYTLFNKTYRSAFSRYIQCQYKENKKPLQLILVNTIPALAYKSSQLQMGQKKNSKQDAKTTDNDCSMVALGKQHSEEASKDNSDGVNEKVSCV
Gonadotropin-releasing hormone receptor (Homo sapiens), sequence (P30968 whole entry, looked up): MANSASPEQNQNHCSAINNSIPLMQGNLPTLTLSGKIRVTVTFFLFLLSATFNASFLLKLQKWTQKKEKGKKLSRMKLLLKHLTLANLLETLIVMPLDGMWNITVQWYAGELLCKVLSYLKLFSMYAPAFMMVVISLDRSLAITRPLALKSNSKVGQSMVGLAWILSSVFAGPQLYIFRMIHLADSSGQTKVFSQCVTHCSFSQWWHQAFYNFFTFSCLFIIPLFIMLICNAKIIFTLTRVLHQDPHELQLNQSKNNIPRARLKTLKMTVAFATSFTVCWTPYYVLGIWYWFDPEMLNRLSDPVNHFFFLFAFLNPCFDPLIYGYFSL
Muscarinic acetylcholine receptor M1 (Homo sapiens), sequence (P11229 whole entry, looked up): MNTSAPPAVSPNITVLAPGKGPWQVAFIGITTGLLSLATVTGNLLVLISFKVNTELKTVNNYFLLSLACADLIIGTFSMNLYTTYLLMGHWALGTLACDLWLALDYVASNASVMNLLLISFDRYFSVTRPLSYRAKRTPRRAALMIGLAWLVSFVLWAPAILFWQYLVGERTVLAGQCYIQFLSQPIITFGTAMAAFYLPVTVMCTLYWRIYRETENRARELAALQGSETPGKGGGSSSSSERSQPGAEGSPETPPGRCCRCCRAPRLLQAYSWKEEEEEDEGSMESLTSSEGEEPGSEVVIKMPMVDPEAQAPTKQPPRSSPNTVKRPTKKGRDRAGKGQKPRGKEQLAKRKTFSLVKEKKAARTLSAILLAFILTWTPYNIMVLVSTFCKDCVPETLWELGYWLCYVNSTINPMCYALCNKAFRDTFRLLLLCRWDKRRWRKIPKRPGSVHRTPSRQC
Beta-2 adrenergic receptor (Homo sapiens), sequence (P07550 whole entry, looked up): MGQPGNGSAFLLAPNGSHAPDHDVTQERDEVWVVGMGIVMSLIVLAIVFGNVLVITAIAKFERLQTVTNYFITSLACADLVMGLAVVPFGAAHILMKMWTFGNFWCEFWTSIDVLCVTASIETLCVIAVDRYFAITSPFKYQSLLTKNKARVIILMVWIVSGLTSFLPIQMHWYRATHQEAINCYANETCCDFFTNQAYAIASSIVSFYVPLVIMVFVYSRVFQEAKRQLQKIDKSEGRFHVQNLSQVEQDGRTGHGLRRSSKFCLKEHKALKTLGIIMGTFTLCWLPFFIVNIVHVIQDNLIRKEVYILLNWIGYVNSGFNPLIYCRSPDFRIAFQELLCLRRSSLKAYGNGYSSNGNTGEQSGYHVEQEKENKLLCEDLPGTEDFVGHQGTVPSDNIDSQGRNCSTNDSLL

CCN(CCO)c1cccc(C)c1
inactive: Potency [1] | Potency [2] | Potency [3] | Potency [4] | Potency [5] | Potency [6] | Potency [7] | Potency [8] | Potency [9] | Potency [10] | Potency [11] | Potency [12] | Potency [13] | Potency [14] | Potency [15] | Potency [16] | Potency [17] | Potency [18] | Potency [19]

NC[C@H]1O[C@H](O[C@H]2[C@H](O)[C@@H](O[C@H]3O[C@H](CO)[C@@H](O)[C@H](N)[C@H]3O)[C@H](N)C[C@@H]2N)[C@H](N)[C@@H](O)[C@@H]1O
inactive: activity change, negative = cytotoxicity [1] -0.0182% [at 19 µM] | activity, positive = activation [2] 2.7% [at 19 µM] | activity change [3] 5.96% [at 11.8 µM, stronger effect = higher value] | activation [4] -0.341% [at 15.8 µM] | activation [5] -0.87% [at 11.8 µM] | activation [6] -1.52% [at 13.5 µM] | activation [7] -0.665% [at 13.6 µM] | activity change, negative = cytotoxicity [8] -3.3% [at 13.5 µM] | activity change, negative = cytotoxicity [9] 3.53% [at 13.5 µM] | activity change, negative = cytotoxicity [10] -25.6% [at 13.5 µM] | activation [11] 0.52% [at 13.5 µM] | activity, negative = inhibition [12] 6.4% [at 12.7 µM] | activation [13] -0.88% [at 15.9 µM] | activity, negative = inhibition [14] 7.06% [at 12.6 µM] | activation [15] -0.129% [at 15.8 µM] | activity change, negative = inhibition [16] 0.145% [at 18.9 µM] | activity change, negative = inhibition [17] 5.76% [at 19 µM] | activation [18] -0.355% [at 19 µM] | activity change, negative = inhibition [19] 13% [at 18.9 µM]

Nc1c(Br)cc([N+](=O)[O-])cc1Br
inactive: Potency [1] | Potency [2] | Potency [3] | Potency [4] | Potency [5] | Potency [6] | Potency [7] | Potency [8] | Potency [9] | Potency [10] | Potency [11] | Potency [12] | Potency [13] | Potency [14] | Potency [15] | Potency [16] | Potency [17] | Potency [18] | Potency [19]

Cc1cc(C)c(C)c(O)c1
inactive: Potency [1] | Potency [2] | Potency [3] | Potency [4] | Potency [5] | Potency [6] | Potency [7] | Potency [8] | Potency [9] | Potency [10] | Potency [11] | Potency [12] | Potency [13] | Potency [14] | Potency [15] | Potency [16] | Potency [17] | Potency [18] | Potency [19]

N#C[C@@H]1C[C@@H]2C[C@@H]2N1C(=O)[C@@H](N)C12CC3CC(CC(O)(C3)C1)C2
inactive: Potency [1] | Potency [2] | Potency [3] | Potency [4] | Potency [5] | Potency [6] | Potency [7] | Potency [8] | Potency [9] | Potency [10] | Potency [11] | Potency [12] | Potency [13] | Potency [14] | Potency [15] | Potency [16] | Potency [17] | Potency [18] | Potency [19]

C=CC(=O)OCCOC1C2CCC1C1CC=CC12 (centres undefined)
inactive: activity change, negative = cytotoxicity [1] 0.243% [at 19 µM] | activity, positive = activation [2] -2.46% [at 19 µM] | activity change [3] -0.687% [at 11.8 µM, stronger effect = higher value] | activation [4] 0.154% [at 15.8 µM] | activation [5] 0.0334% [at 11.8 µM] | activation [6] -3.49% [at 13.5 µM] | activation [7] -1.33% [at 13.6 µM] | activity change, negative = cytotoxicity [8] -0.599% [at 13.5 µM] | activity change, negative = cytotoxicity [9] -0.677% [at 13.5 µM] | activity change, negative = cytotoxicity [10] 10.1% [at 13.5 µM] | activation [11] -0.725% [at 13.5 µM] | activity, negative = inhibition [12] 14.3% [at 12.7 µM] | activation [13] -3.51% [at 15.9 µM] | activity, negative = inhibition [14] 1.12% [at 12.6 µM] | activation [20] -0.462% [at 19 µM] | activity change, negative = inhibition [16] -8.52% [at 18.9 µM] | activity change, negative = inhibition [17] -1.49% [at 19 µM] | activation [18] -2.06% [at 19 µM] | activity change, negative = inhibition [19] 7.6% [at 18.9 µM]
